As usually defined, the AC50 is the concentration giving half of the maximal activity seen.

Inconclusive results are not listed. Activity calls are given as the source filed them. Rule for the calls: active = hit-call score of the fitted dose curve at least 0.9, where 1 is the maximum; inconclusive = response in the unintended direction; inactive = score below 0.9.

Nuclear receptor subfamily 1 group I member 3 (Homo sapiens), sequence (Q14994 whole entry, looked up): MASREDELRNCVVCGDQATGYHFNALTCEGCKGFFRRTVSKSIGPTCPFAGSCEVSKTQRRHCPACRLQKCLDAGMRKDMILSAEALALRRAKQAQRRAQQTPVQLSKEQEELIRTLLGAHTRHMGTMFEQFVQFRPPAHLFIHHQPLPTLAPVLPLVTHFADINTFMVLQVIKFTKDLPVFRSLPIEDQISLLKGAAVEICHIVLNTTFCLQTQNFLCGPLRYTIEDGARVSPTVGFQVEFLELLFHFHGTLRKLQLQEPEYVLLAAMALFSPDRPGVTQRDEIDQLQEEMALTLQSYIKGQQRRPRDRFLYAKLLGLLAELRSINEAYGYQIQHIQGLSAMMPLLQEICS

The experiment addresses Nuclear receptor subfamily 1 group I member 3 (Homo sapiens) (UniProt Q14994). Nature of the experiment: ATG_CAR_TRANS: Attagene TRANS-FACTORIAL HepG2 Assay for human Constitutive Androstane Receptor (CAR) (AID 2282969).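 Note: activators raise reporter mRNA above DMSO so AC50 marks induction.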 As to conditions: HepG2 Attagene TRANS-FACTORIAL CAR reporter. The procedure:
ATG_TRANS is a cell-based, multiplexed-readout assay that uses HepG2, a human liver cell line, with measurements taken at 24 hours after chemical dosing in a 24-well plate.ATG_CAR_TRANS is one of 30 assay component(s) measured or calculated from the ATG_TRANS assay. It is designed to make measurements of mRNA induction, a form of inducible reporter, as detected with fluorescence intensity signals by Reverse transcription polymerase chain reaction (RT-PCR) and Capillary electrophoresis technology.Data from the assay component ATG_CAR_TRANS was analyzed into 1 assay endpoint. This assay endpoint, ATG_CAR_TRANS, was analyzed in the positive analysis fitting direction relative to DMSO as the negative control and baseline of activity. Using a type of inducible reporter, measures of mRNA for gain-of-signal activity can be used to understand the reporter gene at the transcription factor-level as they relate to the gene NR1I3. Furthermore, this assay endpoint can be referred to as a primary readout, because this assay has produced multiple assay endpoints where this one serves a reporter gene function. To generalize the intended target to other relatable targets, this assay endpoint is annotated to the nuclear receptor intended target family, where the subfamily is non-steroidal.
Human liver HepG2 cells are transiently transfected with multiple reporter transcription units (MRTUs) in 6-well plates using FuGene 6 reagent (Roche; 3 ml FuGene/1 mg DNA). The MRTU constructs are regulated by a cis-regulating element (promoter). […] A major difference between the CIS and TRANS system is that in CIS activities of endogenous TFs are measured, whereas the TRANS assay evaluates changes in activities of exogenous, chimeric NR-Gal4 proteins. […] At the end of 24 hour incubation, total RNA was isolated using TriZol reagent (Invitrogen). The isolated RNA is then reverse-transcribed using oligo(dT) primer and Mo-MLV reverse transcriptase (Invitrogen) with DNAse I (Ambion) treatment for 30 min. The one-tenth of the produced cDNA was amplified by PCR using Taq DNA polymerase (Invitrogen) and two reporter sequence-specific primers. The PCR products were fluorescently labeled by primer extension with 6-arboxyfluorescein (6-FAM) 5'-labeled reporter sequence-specific primer (2 min at 95 C, 20 s at 68 C and 10 min at 72 C) and these products were digested with 5U of HpaI (New England Biolabs) for 2h at 37 C. The fragments were purified using Qiaquick PCR columns (Qiagen), analyzed on an ABI 3130xL genetic analyzer (Applied Biosystems) with peak positions identified by using a set of X-rhodamine (ROX)-labeled MapMarker1000 molecular weight standards (BioVentures). The raw capillary electrophoresis data was processed using Attagraph software (Attagene).
On to `CCCCCCCCCC[N+](C)(CCCCCCCCCC)CCC[Si](OC)(OC)OC`, for which the compound was classed as inactive. In the case of `CC(C)CCOCc1ccccc1`, the result was inactive. As for `CCCCCCCO`, the compound was classed as inactive. Consider `CCc1cccc(C)c1N(C(=O)CS(=O)(=O)O)C(C)COC` (stereo not given), for which the outcome was inactive. The same measure, in the same setting: to `Cc1noc(NS(=O)(=O)c2ccc(N)cc2)c1C` belongs “inactive”; to `CC=C(C)C=CC=C(C)C`, “inactive”; to `CC(C)c1cccc(C(C)C)c1N`, “inactive”. On to `CC(=O)OCC=C(C)C`, for which the compound was called inactive. Consider `Cc1cccc(C(C)(C)C)c1O`, for which the compound was classed as inactive.

For the compound `C=C(C)C(=O)OCC(O)COc1ccc(C(C)(C)c2ccc(OCC(O)COC(=O)C(=C)C)cc2)cc1` (stereo not given), the compound was classed as inactive. For `CC=C(C)C(C)=O`, the result was inactive. On the same count and under the same terms, to `CC(C)c1ccc2ncccc2c1` belongs “inactive”. Take `[Cl][Sc]([Cl])[Cl]`: the compound was classed as inactive. Consider `CCCCC(CC)COC(=O)/C=C/c1ccc(OC)cc1` (stereo not given), for which the result was inactive. As to `CCOC(=O)[C@H](O)[C@@H](O)C(=O)OCC`, the compound was classed as inactive. In the case of `O=C1CCCN1C1CCCCC1`, the compound was called inactive. In the case of `c1ccc2c(c1)[nH]c1ccccc12`, the compound was called inactive. For the compound `CCCC1CCCC(=O)O1` (stereo not given), the compound was classed as inactive. Turning to `O=C(O)CC(C(=O)O)S(=O)(=O)O` (stereo not given), the outcome was inactive. `C=CC(=O)OCCCCCCOC(=O)C=C`: the compound was classed as inactive. Take `CC1(C)[C@@H]2CC[C@@]1(C)C(=O)C2`: the call was inactive. In the case of `O=C(Cl)c1ccc(C(=O)Cl)cc1`, the compound was classed as inactive. On to `CC(C)CCCCCOC(=O)CS`, for which the call was inactive. On to `CCOc1ccc(NC(N)=O)cc1`, for which the outcome was inactive. Same read-out and setting: for `COc1cc(C)ccc1O` the value was “inactive”; for `CC(CC=O)CC(C)(C)C` (stereo not given), “inactive”.

In the case of `CCCCC(=O)O`, the compound was called inactive. As to `Cc1ccc2c(c1)CCCN2`, the compound was called inactive. Turning to `CCCCC1CCC(=O)O1` (stereo not given), the compound was classed as inactive. As for `C=CC(=O)O[C@H]1C[C@@H]2CC[C@@]1(C)C2(C)C`, the AC50 is 162 µM (active).

As for `CC(=O)CC(=O)Nc1ccccc1C`, the compound was classed as inactive. The same measure, in the same setting: to `CCNc1nc(NC(C)(C)C)nc(OC)n1` belongs “inactive”; to `Oc1ccc(-c2ccccc2)c(Cl)c1`, “inactive”. As to `C=C[Si](OCCOC)(OCCOC)OCCOC`, the compound was called inactive. On the same count and under the same terms, to `Nc1cccc(N)n1` belongs “inactive”; to `CO[Si](C)(C)OC`, “inactive”. On to `O=S(=O)(O)c1ccc(N=Nc2c(O)ccc3ccccc23)cc1`, for which the call was inactive. As to `N#Cc1ccc(C2CCCc3cncn32)cc1` (stereo not given), the compound was classed as inactive. The same measure, in the same setting: for `COc1cc(O)c(C(=O)c2ccccc2)cc1S(=O)(=O)O` the value was “inactive”; for `CC1=NN(c2ccc(S(=O)(=O)O)cc2)C(=O)C1N=Nc1ccccc1` (stereo not given), “inactive”.

(Values after PubChem BioAssay (EPA / NIEHS).)
